FMDV inh = antivirals against foot and mouth disease virus; FMDV antiviral cell-based qHTS; Potency, µM (highest dose often 57.9 µM), for the others: top-dose activity change, negative = inhibition, actives largely listed as inhibitors; 410,000 compounds, 1.2% hits; calls by dose curve; tested in HEK293T cells; further: read-out not given here; potency means the concentration at half of the fitted maximal effect; nearly all actives have a fitted effect of over 45% in size
LASV entry inh = inhibitors of Lassa virus binding or cell entry; Lassa virus pseudotype entry inhibition, cell reporter; Potency, µM (highest dose often 37.9 µM), inactives show top-dose activity change, negative = inhibition, most hits filed as inhibitors; 300,000 compounds, 1.2% hits; calls by dose curve; tested in HEK293 cells; further: potency means the concentration at half of the fitted maximal effect; nearly all actives have a fitted effect of over 50% in size
HCMV inh = blocks human cytomegalovirus replication; HFF cells, HCMV-luciferase reporter, 72 h; active compounds read low; activity change, negative = inhibition, % at 57.5 µM; 410,000 compounds, 4.5% hits; AID 1259415; in the data active means activity change below about -60%; inconclusive means no clear call, values can overlap the other calls; inactive means above about -39%
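Cell-based, HFFs, 1000 cells/well, 16 h 37C; cpds in DMSO + HCMV-luc, MOI 1 PFU/cell; 72 h 37C; OneGlo luminescence after 5 min RT; norm. to buffer vs Salinomycin 10uM.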
Marburg entry inh = inhibitors of Marburg virus binding or cell entry | Marburg virus pseudotyped entry inhibition, cell reporter | Potency, µM (titrated, usually from 37.8 µM), without a hit: at the highest dose activity change, negative = inhibition, actives largely listed as inhibitors | 300,000 compounds, 1.8% hits; calls by dose curve; tested in HEK293 cells; further: potency means the concentration at half of the fitted maximal effect
Starred values were filed as active, the others as inactive; ? = inconclusive; . = not tested or not shown; [ ] = remark or other dose. Sampled rows, rich in hits. Any-hit rate of the full collection: about 6.2%. On the % scale 0 is the no-effect control and ±100 the full control effect.

SMILES	FMDV inh	LASV entry inh	HCMV inh	Marburg entry inh
O=C(Nc1ccc(F)c(Cl)c1)C1CCN(S(=O)(=O)c2ccc3[nH]c(=O)ccc3c2)CC1	-21.6%	?	-0.3	.
CSc1ncc(C(=O)NCc2cccc(C)c2)c(-c2ccccc2)n1	-6.3%	-13.7%[46.1 µM]	-7.2	.
O=C(NCCc1ccccn1)C1CC12CCN(C(=O)c1ccc(F)cc1Cl)CC2 (stereo unspecified)	0.0%	.	.	.
COc1ccc2[nH]c3c(NCCN(C(C)C)C(C)C)ncnc3c2c1	-17.4%	-8.7%	11.8	11.2µM*
N#CC(=C1C=C(Br)C(=NO)C=C1Cl)c1ccc(Cl)cc1	?	.	1.6	.
C/C(=N\NC(=O)CN(c1ccccc1)S(=O)(=O)c1ccccc1[N+](=O)[O-])C(C)(C)C	1.1%	8.5%	-62.9*	?
Cc1[nH]c2ccccc2c1C1(O)C(=O)N(Cc2ccccc2)c2ccc(Br)cc21 (stereo unspecified)	-20.0%	?	-102.2*	?
COC(=O)c1ccccc1NC(=O)CSc1nc2sc3c(c2c(=O)[nH]1)CCCC3	-22.9%	-2.3%[46.1 µM]	32.2	1.8%[46.1 µM]
CCCCNC(=O)c1nc2cc(C)c(C)cc2nc1-c1ccccc1	.	.	17.5	.
CCOC(=O)Cn1nnnc1C(C(C)C)N(Cc1cccs1)Cc1cc2cc(C)ccc2[nH]c1=O (stereo unspecified)	?	?	-11.0	9.2µM*
N#Cc1c(NCc2ccccc2)ccnc1Cl	0.0%	-23.2%	-69.1*	-11.7%
COc1ccccc1C1CCN(c2cc(O)ccc2[N+](=O)[O-])CC1	?	?	-72.1*	?
COCCNC(=O)/C(=C/c1ccccc1Cl)c1ccccc1	0.0%	?	-77.0*	3.2%
CC(=O)c1c(C)[nH]c(C(=O)OCC(=O)NCc2ccc(Cl)cc2)c1C	?	.	-36.6	.
CCn1c(=O)c2cc(C(=O)Nc3cc(C)c(Cl)cc3OC)sc2c2ccccc21	-4.6%	17.9%[46.1 µM]	-105.6*	-1.9%[46.1 µM]
COc1ccccc1-c1cncnc1NCc1cnc(C)cn1	-19.5%	.	.	.
Cc1ccccc1CCNC(=O)C1CCN(S(=O)(=O)c2ccc3c(ccn3C)c2)CC1	-17.9%	-17.8%[46.1 µM]	13.4	.
O=C(c1ccco1)N1CCN(c2nc(C(F)(F)F)nc3c2nnn3Cc2ccccc2)CC1	14.1µM*	?	-75.6*	?
Cc1cccc(C(=O)Nc2cccc3c2CCCC3)c1	22.8%	28.2%	-101.5*	3.3%
COc1cccc(N(CC(=O)Nc2cccnc2)S(C)(=O)=O)c1	2.5%	1.7%[46.1 µM]	-103.0*	?
O=C(NCc1ccccn1)c1ccccc1OCc1ccc(F)cc1	-24.2%	-3.8%[46.1 µM]	1.1	-22.0%
COC(=O)[C@@H]1[C@@H](CO)[C@@H]2Cn3c(cccc3=O)[C@H]1N2S(=O)(=O)c1cccc(C)c1	.	.	20.8	.
COc1cccc(-c2cc(NC=O)c3ncc(-c4ccc(C(C)=O)cc4)n3c2)c1	-17.2%	.	-64.4*	.
COC(=O)c1cccc(NC(=O)C2CCN(S(=O)(=O)Cc3ccccc3)CC2)c1C	-18.3%	-0.5%[46.1 µM]	17.9	-0.8%[46.1 µM]
Cc1ccc(C(C)NC(=O)C2CCCC2)c(C)c1 (stereo unspecified)	-16.5%	.	-4.7	.
SMILES	FMDV inh	LASV entry inh	HCMV inh	Marburg entry inh
CC(SCc1ccccc1)C(=O)N/N=C/c1ccc(OCC(=O)NCc2ccco2)cc1 (stereo unspecified)	12.6µM*	?	-28.4	?
Cc1ccc(-c2cc(-c3ccccc3)cc(-c3ccccc3)[n+]2-c2ccccc2)cc1	7.08µM*	.	-99.0*	.
COc1cc([C@@H]2c3cc4c(cc3[C@@H](O[C@@H]3O[C@H]5CO[C@@H](C)O[C@@H]5[C@@H](O)[C@H]3O)[C@@H]3COC(=O)[C@@H]23)OCO4)cc(OC)c1O	-15.7%	.	.	.
CCC(=O)N1CCc2cc(S(=O)(=O)CCC(=O)N3CCN(c4cccc(C)c4C)CC3)ccc21	1.4%	14.7%[46.1 µM]	13.0	1.1%[46.1 µM]
CC(=O)N1c2ccc(S(=O)(=O)N3CCC(C(=O)Nc4cccc(Cl)c4C)CC3)cc2CC1C (stereo unspecified)	?	-7.3%[46.1 µM]	-29.0	.
COc1cccc(CNC(=O)Cc2ccc(NC(=O)N3CCCCc4ccccc43)cc2)c1OC	-1.6%	-21.3%[46.1 µM]	28.0	.
Cc1csc(NC(=O)C2C3C=CC(C3)C2C(=O)O)n1 (stereo unspecified)	-8.6%	-4.9%	26.1	-12.8%
CCOC(=O)N1CCN(C(=O)CCN2C(=O)COc3ccccc32)CC1	11.3%	8.3%	-61.5*	12.9%
CCOC(=O)c1ccc(NC(=O)c2cccc(S(=O)(=O)N3c4ccccc4CC3C)c2)s1 (stereo unspecified)	?	?	-69.4*	?
Fc1ccc(N/N=C/c2ccncc2)c(F)c1	24.7%	0.6%	113.0	32.9%
Cc1cc(C)cc(NC(=O)CCc2c(C)nc3c(c2C)c(=O)n(C)c(=O)n3C)c1	?	?	-9.8	2.6%[46.1 µM]
